Out of some 3,200 compounds screened, about 300 (9.4%) showed activity. The full list was thinned out, with actives kept by preference.
Test system: A673/TR/shEF
Assay: cell viability (LOESS-normalised, relative to median of negative controls) (log2 ratio); higher = more viable cells (less compound effect), active = hit call of the paper (over 3 MAD below the median)
Details: treatment time: 72 h
Procedure, shortened: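 A673/TR/shEF Ewing sarcoma cells were plated at 1,500 per well in 384-well plates and cultured with or without doxycycline, added 24 h before compounds, to induce EWS-FLI1 shRNA knockdown. Library compounds at two or more concentrations, alongside DMSO controls, were applied for three days. Cell viability was measured by CellTiter-Glo luminescence on an Envision reader. Readings were LOESS-corrected per plate, divided by the median of negative controls and log2-transformed, and hits were wells lying at least three median absolute deviations from the median of all screened wells.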

[1] = 0.25 µM, library screen: screen1, EWS-FLI1 expression: high (no doxycycline)
[2] = 0.25 µM, library screen: screen1, EWS-FLI1 expression: low (doxycycline-induced shRNA knockdown)
[3] = 2.5 µM, library screen: screen1, EWS-FLI1 expression: high (no doxycycline)
[4] = 2.5 µM, library screen: screen1, EWS-FLI1 expression: low (doxycycline-induced shRNA knockdown)

Measured: cell viability (log2)

c1cncc(C2CCCCN2)c1 (centres undefined)
inactive: [1] 0.0408 | [2] -0.0074 | [3] 0.145 | [4] 0.0957

CC(C)=CCCC1(C)C=Cc2c(O)c3c(c(CC=C(C)C)c2O1)OC12C(=CC4CC1C(C)(C)OC2(CC=C(C)C(=O)O)C4O)C3=O (centres undefined)
active: [3] -0.137
0.307: [4]
inactive: [1] 0.1 | [2] 0.0956

CC(C)=CCC[C@]1(C)C=Cc2c(O)c3c(c(CC=C(C)C)c2O1)O[C@]12C(=C[C@@H]4C[C@H]1C(C)(C)O[C@@]2(C/C=C(/C)C(=O)O)C4=O)C3=O
active: [3] -1.16
inactive: [1] -0.0514 | [2] 0.129 | [4] -0.0142

CC(C)=CCCC1(C)C=Cc2c(O)c3c(c(CC=C(C)C)c2O1)OC12C(CC4CC1C(C)(C)OC2(C/C=C(/C)C(=O)O)C4O)C3=O (centres undefined)
inactive: [1] 0.0661 | [2] 0.00238 | [3] 0.127 | [4] 0.0888

CC(=O)Oc1c2c(c(CC=C(C)C)c3c1C(=O)C1=C[C@@H]4CC5C(C)(C)OC(C/C=C(\C)C(=O)O)(C4=O)[C@@]15O3)OC(C)(CCC=C(C)C)C=C2 (some centres undefined)
inactive: [1] 0.0664 | [2] 0.0597 | [3] -0.0173 | [4] 0.269

COC(=O)/C(C)=C\CC12OC(C)(C)C3CC(C=C4C(=O)c5c(OC)c6c(c(CC=C(C)C)c5OC431)OC(C)(CCC=C(C)C)C=C6)C2=O (centres undefined)
inactive: [1] 0.0497 | [2] 0.135
active: [3] -4.2 | [4] -3.74

COc1cccc(CN2CCN(Cc3ccccc3OC)CC2)c1
inactive: [1] 0.108 | [2] 0.0202 | [3] 0.149 | [4] -0.0141

COc1cc2c(cc1-c1cc3cc4ccoc4cc3oc1=O)OCO2
inactive: [1] 0.0215 | [2] -0.011 | [3] 0.0285 | [4] 0.107

CN1[C@H]2CC(OC(=O)C(CO)c3ccccc3)C[C@H]1[C@H]1O[C@H]12 (some centres undefined)
inactive: 0.103 µM, library screen: screen3, EWS-FLI1 expression: high (no doxycycline) 0.0178 | 0.103 µM, library screen: screen3, EWS-FLI1 expression: low (doxycycline-induced shRNA knockdown) 0.0286 | [1] 0.0614 | [2] 0.0379 | 0.25 µM, library screen: screen2, EWS-FLI1 expression: high (no doxycycline) 0.0402 | 0.25 µM, library screen: screen2, EWS-FLI1 expression: low (doxycycline-induced shRNA knockdown) 0.0538 | 0.308 µM, library screen: screen3, EWS-FLI1 expression: high (no doxycycline) 0.0468 | 0.308 µM, library screen: screen3, EWS-FLI1 expression: low (doxycycline-induced shRNA knockdown) 0.0486 | 0.926 µM, library screen: screen3, EWS-FLI1 expression: high (no doxycycline) 0.057 | 0.926 µM, library screen: screen3, EWS-FLI1 expression: low (doxycycline-induced shRNA knockdown) 0.0457 | [3] 0.101 | [4] 0.113 | 2.5 µM, library screen: screen2, EWS-FLI1 expression: high (no doxycycline) 0.0967 | 2.5 µM, library screen: screen2, EWS-FLI1 expression: low (doxycycline-induced shRNA knockdown) 0.105 | 2.8 µM, library screen: screen3, EWS-FLI1 expression: high (no doxycycline) 0.00477 | 2.8 µM, library screen: screen3, EWS-FLI1 expression: low (doxycycline-induced shRNA knockdown) 0.0597 | 8.3 µM, library screen: screen3, EWS-FLI1 expression: high (no doxycycline) 0.0173 | 8.3 µM, library screen: screen3, EWS-FLI1 expression: low (doxycycline-induced shRNA knockdown) 0.0298 | 25 µM, library screen: screen3, EWS-FLI1 expression: high (no doxycycline) -0.0119 | 25 µM, library screen: screen3, EWS-FLI1 expression: low (doxycycline-induced shRNA knockdown) 0.114

CCNc1nc(Cl)nc(NCC)n1
inactive: [1] 0.0934 | [2] -0.0122 | [3] 0.0949 | [4] 0.0079

c1ccc2c(c1)sc1ccccc12
inactive: [1] 0.0739 | [2] 0.0613 | [3] 0.158 | [4] 0.198

CCOP(=S)(OCC)SCSP(=S)(OCC)OCC
inactive: [1] 0.0176 | [2] 0.0157 | [3] 0.0447 | [4] 0.0694

Reference: the supplement of paper PMC6089552
